PubChem BioAssay AID720690 (Broad Institute, 2013)
Measured potencies and affinities stand elsewhere. Calls of active or inactive are those of the source.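 How the source made its calls: active means every repeat run showing a signal drop whose fitted half-maximal concentration is at most twice the top tested concentration; inconclusive means repeat runs disagree, or flat partial drop, or poor fit; inactive means the rest.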

Experiment: HEK293T cytotoxicity, dose response, cytotoxicity control for miR-122 modulator project, cell-based, activator set, cherry-pick (AID 720690)
Conditions: HEK293T viability, CellTiter-Glo luminescence, 48 h; series mostly up to 26 µM
With `O=C1NC(=O)N(CCC2=CCCCC2)C(=O)/C1=C\c1cccs1` the outcome was “inactive”. For `O=C(c1ccco1)c1cn(Cc2ccccc2Cl)c2ccccc12`, the outcome was “inactive”. For `COc1ccc2c(c1)c(CCN)c(C)n2Cc1ccccc1`, the outcome was “inactive”. With `COc1ccc(C2SCC(=O)Nc3c2c(=O)[nH]n3C2CCCCCC2)cc1` (centres undefined) the outcome was “inactive”.
